Assay [1] deals with High affinity nerve growth factor receptor (Homo sapiens) (UniProt P04629). The following applies: at 1 µM.
The target of assay [2] is BDNF/NT-3 growth factors receptor (Homo sapiens) (UniProt Q16620). The following applies: at 0.1 µM.
The target is the same in assay [3]. The conditions noted are these: at 1 µM.
The target of assay [4] is NT-3 growth factor receptor (Homo sapiens) (UniProt Q16288). The following applies: at 0.1 µM.
For assay [5] the target is unchanged. The conditions noted are these: at 1 µM.
Assay [6] deals with T1, Tyrosine-protein kinase TXK (Homo sapiens) (UniProt P42681).
T1 sequence (whole entry): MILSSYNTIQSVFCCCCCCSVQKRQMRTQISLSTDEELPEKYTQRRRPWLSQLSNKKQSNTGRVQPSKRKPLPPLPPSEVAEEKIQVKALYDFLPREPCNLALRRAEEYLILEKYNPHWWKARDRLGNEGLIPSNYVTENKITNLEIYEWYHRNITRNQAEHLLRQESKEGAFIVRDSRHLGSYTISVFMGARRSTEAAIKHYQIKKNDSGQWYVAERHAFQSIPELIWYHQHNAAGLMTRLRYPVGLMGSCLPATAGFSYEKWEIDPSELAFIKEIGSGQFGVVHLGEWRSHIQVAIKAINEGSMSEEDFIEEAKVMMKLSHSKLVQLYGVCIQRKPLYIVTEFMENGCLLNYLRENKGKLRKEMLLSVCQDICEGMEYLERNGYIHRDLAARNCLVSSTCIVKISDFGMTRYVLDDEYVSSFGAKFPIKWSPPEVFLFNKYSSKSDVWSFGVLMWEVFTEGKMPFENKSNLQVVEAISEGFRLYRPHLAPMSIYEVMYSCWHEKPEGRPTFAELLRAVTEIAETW
The conditions noted are these: at 0.1 µM.

The target of assay [7] is T1, Tyrosine-protein kinase TXK (Homo sapiens). The following applies: at 1 µM.
Assay [8] deals with Non-receptor tyrosine-protein kinase TYK2 (Homo sapiens) (UniProt P29597). The conditions noted are these: at 0.1 µM.
Assay [9] concerns the target T2, Dual specificity protein kinase TTK (Homo sapiens) (UniProt P33981).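 Note: reported figures are mean TTK inhibition at 1 µM.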
T2 sequence (whole entry): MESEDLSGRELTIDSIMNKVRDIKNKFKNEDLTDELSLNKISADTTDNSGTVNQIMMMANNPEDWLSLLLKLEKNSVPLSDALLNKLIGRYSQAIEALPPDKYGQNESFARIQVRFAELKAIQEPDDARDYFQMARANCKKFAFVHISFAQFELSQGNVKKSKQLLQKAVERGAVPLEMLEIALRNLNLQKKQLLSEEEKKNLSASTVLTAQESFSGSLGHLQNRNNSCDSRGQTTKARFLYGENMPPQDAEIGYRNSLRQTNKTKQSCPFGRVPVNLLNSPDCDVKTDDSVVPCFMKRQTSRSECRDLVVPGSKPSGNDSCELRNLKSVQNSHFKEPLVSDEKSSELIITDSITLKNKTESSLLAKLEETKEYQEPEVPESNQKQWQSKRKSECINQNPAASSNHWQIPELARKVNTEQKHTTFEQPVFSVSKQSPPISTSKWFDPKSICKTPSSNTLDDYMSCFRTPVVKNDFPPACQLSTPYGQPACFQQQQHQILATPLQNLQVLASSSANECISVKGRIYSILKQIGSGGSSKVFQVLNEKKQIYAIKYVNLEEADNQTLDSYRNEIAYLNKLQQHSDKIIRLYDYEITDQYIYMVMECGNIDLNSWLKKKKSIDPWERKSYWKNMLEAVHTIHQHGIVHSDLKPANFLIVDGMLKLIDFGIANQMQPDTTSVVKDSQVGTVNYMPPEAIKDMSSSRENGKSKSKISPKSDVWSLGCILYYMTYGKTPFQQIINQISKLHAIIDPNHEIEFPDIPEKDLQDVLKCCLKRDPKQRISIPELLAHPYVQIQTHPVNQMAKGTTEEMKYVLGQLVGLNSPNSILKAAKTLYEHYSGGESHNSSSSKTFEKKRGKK
The conditions noted are these: at 1 µM.

In assay [10] the target is T3, Aurora kinase A (Homo sapiens) (UniProt O14965).
T3 sequence (whole entry): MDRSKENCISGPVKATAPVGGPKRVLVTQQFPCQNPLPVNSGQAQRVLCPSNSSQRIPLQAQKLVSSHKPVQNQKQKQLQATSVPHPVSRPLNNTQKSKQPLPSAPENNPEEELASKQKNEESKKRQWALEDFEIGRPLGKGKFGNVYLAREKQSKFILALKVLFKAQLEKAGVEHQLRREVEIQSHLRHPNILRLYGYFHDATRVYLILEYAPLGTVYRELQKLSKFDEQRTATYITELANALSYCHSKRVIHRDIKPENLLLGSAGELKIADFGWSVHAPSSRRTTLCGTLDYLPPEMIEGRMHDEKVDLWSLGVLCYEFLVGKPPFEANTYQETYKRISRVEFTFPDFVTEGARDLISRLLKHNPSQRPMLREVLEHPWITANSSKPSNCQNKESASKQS
The following applies: at 0.1 µM.

The target of assay [11] is T3, Aurora kinase A (Homo sapiens). The following applies: at 1 µM.
The target in assay [12] is Aurora kinase B (Homo sapiens) (UniProt Q96GD4). The conditions noted are these: at 0.1 µM.
The target is the same in assay [13]. The following applies: at 1 µM.
For assay [14], the target named is T4, Aurora kinase C (Homo sapiens) (UniProt Q9UQB9).
T4 sequence (whole entry): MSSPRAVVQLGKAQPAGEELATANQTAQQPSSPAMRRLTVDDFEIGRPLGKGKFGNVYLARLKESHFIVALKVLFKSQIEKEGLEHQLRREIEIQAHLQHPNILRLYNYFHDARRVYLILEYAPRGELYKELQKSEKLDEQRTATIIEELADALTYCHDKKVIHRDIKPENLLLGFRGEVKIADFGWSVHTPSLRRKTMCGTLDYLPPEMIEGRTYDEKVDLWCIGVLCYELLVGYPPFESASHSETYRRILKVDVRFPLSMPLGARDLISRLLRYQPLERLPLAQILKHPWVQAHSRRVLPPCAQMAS
The following applies: at 0.1 µM.

Assay [15] has as its target T4, Aurora kinase C (Homo sapiens). The conditions noted are these: at 1 µM.
Assay [16] deals with Serine/threonine-protein kinase 10 (Homo sapiens) (UniProt O94804). The following applies: at 0.1 µM.
For assay [17] the target is unchanged. The conditions noted are these: at 1 µM.
Assay [18] deals with T5, Mitogen-activated protein kinase kinase kinase kinase 2 (Homo sapiens) (UniProt Q12851).
T5 sequence (whole entry): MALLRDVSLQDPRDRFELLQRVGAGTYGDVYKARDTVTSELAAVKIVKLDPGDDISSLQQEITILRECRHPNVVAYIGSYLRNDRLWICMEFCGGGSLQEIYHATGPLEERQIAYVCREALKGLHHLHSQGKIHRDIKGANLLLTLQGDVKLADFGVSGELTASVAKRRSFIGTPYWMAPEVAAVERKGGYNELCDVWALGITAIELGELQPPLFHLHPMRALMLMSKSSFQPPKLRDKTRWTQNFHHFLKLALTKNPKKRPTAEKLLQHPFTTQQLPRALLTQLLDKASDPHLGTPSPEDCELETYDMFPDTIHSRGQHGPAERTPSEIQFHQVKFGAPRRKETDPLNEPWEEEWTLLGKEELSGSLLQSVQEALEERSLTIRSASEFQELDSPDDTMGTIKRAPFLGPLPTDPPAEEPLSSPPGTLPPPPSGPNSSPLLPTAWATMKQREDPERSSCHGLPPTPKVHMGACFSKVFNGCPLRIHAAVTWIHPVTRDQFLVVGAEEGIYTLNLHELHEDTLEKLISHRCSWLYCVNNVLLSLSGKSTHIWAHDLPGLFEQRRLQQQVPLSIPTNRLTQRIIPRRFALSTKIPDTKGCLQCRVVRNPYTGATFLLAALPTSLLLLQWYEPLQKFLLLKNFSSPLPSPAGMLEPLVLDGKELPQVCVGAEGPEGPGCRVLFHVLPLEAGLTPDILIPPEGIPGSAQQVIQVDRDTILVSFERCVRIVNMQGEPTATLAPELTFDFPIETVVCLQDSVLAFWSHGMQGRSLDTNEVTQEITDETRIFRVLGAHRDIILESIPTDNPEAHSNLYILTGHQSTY
The following applies: at 0.1 µM.

The target in assay [19] is T5, Mitogen-activated protein kinase kinase kinase kinase 2 (Homo sapiens). The following applies: at 1 µM.
In assay [20] the target is Mitogen-activated protein kinase kinase kinase kinase 4 (Homo sapiens) (UniProt O95819). The conditions noted are these: at 0.1 µM.
Mitogen-activated protein kinase kinase kinase kinase 4 (Homo sapiens), sequence (O95819 2-1239 limits assumed): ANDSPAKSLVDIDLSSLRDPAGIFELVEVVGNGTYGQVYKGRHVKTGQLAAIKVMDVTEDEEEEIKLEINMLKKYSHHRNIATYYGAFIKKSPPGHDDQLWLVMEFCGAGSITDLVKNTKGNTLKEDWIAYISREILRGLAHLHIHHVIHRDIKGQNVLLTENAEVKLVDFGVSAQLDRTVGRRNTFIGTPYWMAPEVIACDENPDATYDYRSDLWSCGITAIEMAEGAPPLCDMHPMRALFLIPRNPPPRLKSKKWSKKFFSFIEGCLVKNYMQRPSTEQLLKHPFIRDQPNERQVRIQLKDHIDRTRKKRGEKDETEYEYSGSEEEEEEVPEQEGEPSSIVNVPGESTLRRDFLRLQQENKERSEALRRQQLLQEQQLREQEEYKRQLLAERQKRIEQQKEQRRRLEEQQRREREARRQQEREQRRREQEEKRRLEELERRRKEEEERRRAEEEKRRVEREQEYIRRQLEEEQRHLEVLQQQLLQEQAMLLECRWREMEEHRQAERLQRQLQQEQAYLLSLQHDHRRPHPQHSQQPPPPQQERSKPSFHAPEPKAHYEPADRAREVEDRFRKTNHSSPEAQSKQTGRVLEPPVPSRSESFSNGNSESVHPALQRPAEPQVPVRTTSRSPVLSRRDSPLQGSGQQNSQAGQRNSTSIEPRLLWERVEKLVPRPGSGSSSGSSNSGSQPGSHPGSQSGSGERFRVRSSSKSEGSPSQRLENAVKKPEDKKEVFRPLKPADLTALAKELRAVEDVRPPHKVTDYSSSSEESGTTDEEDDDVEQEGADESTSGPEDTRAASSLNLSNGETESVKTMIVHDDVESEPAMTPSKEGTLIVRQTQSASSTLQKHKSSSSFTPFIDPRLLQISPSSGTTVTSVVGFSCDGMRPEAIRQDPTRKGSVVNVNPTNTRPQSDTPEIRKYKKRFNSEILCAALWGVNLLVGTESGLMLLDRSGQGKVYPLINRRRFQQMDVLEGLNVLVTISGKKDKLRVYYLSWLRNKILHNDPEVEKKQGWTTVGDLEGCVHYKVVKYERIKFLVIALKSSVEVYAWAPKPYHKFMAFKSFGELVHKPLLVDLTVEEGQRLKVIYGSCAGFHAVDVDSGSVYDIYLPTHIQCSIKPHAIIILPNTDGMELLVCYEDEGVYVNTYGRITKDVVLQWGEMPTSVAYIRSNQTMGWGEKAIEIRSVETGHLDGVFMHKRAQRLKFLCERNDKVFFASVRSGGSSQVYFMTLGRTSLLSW

High affinity nerve growth factor receptor (Homo sapiens), sequence (P04629 33-796 limits assumed): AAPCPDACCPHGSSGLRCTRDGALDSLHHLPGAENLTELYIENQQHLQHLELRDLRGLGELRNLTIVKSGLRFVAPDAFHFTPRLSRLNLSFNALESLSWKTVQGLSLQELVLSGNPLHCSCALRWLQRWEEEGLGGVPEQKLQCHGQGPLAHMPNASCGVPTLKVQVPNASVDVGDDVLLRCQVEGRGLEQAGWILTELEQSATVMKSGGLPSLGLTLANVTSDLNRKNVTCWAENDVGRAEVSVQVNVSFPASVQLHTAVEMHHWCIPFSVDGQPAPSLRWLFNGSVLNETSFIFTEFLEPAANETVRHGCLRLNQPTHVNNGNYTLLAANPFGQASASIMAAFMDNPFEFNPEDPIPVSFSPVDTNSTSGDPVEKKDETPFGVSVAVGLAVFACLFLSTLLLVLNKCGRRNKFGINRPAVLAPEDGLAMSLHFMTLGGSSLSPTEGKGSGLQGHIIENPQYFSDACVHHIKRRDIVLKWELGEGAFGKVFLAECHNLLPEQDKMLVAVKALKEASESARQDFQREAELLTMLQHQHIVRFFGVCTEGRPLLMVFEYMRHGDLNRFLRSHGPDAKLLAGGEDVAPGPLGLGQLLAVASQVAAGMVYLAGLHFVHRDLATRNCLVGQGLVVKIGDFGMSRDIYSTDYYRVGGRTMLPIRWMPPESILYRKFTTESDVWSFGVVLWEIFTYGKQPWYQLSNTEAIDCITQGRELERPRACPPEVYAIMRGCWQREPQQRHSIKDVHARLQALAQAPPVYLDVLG
BDNF/NT-3 growth factors receptor (Homo sapiens), sequence (Q16620 32-822 limits assumed): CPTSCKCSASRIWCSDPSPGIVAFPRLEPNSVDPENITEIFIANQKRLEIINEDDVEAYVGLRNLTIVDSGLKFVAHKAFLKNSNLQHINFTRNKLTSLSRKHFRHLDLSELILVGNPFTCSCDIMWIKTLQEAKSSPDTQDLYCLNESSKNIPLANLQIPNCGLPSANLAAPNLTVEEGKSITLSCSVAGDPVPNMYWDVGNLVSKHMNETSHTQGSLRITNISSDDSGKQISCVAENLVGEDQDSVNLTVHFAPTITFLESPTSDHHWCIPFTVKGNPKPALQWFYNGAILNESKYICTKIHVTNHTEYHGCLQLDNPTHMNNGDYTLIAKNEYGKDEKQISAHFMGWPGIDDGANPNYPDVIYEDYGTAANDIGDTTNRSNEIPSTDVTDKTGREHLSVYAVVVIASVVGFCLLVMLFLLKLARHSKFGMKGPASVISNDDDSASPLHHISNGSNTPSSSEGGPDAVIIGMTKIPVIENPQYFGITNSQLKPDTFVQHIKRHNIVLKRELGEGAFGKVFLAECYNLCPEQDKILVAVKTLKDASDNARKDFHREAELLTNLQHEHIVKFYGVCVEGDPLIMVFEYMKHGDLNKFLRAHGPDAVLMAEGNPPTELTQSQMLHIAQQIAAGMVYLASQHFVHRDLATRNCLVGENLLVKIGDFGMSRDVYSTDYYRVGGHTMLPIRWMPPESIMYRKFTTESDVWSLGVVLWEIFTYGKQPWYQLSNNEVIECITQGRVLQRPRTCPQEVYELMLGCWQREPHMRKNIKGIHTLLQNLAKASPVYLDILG
Non-receptor tyrosine-protein kinase TYK2 (Homo sapiens), sequence (P29597 whole entry): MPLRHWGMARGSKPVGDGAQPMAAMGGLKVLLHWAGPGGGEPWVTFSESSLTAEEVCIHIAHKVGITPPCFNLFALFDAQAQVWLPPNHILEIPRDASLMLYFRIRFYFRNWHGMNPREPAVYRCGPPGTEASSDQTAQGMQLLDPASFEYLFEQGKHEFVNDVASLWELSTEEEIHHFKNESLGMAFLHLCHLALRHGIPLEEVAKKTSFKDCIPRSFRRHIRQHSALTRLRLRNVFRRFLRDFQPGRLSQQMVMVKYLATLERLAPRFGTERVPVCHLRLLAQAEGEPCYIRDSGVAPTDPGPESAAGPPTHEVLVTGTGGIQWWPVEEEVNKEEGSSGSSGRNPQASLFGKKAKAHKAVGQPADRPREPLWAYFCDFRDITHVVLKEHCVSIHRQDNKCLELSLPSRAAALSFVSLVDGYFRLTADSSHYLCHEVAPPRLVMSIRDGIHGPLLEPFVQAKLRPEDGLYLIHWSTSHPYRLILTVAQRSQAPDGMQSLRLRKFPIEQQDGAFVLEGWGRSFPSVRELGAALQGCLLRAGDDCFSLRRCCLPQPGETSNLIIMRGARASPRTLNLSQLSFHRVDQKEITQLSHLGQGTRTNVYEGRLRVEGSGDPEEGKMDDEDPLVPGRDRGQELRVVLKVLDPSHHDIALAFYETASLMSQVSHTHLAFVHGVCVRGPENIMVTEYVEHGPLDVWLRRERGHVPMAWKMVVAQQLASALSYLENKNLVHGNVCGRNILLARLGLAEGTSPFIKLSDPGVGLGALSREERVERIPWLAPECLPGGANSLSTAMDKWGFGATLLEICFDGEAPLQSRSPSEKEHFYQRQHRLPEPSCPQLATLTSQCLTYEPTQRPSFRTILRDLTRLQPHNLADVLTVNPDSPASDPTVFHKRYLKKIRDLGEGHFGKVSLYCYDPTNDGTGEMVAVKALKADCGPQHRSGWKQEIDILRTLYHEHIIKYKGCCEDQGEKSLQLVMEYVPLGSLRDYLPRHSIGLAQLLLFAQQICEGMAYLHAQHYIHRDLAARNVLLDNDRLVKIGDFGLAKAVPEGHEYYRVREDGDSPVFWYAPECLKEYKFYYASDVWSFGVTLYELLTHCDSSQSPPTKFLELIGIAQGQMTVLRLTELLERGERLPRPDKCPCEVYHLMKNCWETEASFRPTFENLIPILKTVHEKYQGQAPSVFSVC
Aurora kinase B (Homo sapiens), sequence (Q96GD4 whole entry): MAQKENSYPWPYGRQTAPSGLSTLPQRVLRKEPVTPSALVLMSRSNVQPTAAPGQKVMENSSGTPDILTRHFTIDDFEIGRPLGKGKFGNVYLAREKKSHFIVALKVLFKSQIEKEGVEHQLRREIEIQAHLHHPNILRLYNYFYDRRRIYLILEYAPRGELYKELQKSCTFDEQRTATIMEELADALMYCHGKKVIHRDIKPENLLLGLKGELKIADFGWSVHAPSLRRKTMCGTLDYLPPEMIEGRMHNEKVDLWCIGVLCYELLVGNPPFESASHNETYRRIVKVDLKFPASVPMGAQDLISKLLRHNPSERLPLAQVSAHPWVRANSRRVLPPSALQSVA

Consider `CS(=O)(=O)Nc1ccc(-c2ccc3c(NC(=O)C4CC4)n[nH]c3c2)cc1`, for which the inhibition in assay [1] is 3.27%; in assay [2], 2.22%; in assay [3], 5.91%; in assay [4], 2.1%; in [5], 9.06%; in [6], 2.62%. The inhibition is 5.31% in assay [7]; -0.89% in [8]; 11.9% in [9]; 2.55% in assay [10]; 20.2% in [11]; 4.33% in [12]. In addition, the inhibition in [13] came out at 8.21%; in [14], 1.71%; in assay [15] it was 23.3%; in assay [16], 5.26%; in assay [17], 6.56%; in [18], 1.04%. In addition, the inhibition in assay [19] was 5.76%; in assay [20], 6.29%.
Consider `CCCNc1cccc(-n2ncc3c(N/N=C/c4ccncc4)ncnc32)c1`, for which the inhibition in assay [1] was found to be 7.34%; in [2] it was 5.18%; in [3], 33.9%; in assay [4], 4.23%; in [5] it was 36.8%; in assay [6] it was 2.17%. Besides, the inhibition in assay [7] is 8.54%; in [8], -0.85%; in assay [9], 15.7%; in [10] it was 9.48%; in [11], 70.7%; in [12], 14.3%. Moreover, the inhibition in assay [13] came out at 43.8%; in assay [14], 17%; in assay [15] it was 58.5%; in assay [16] it was 6.3%; in assay [17] it was 28.4%; in assay [18], 1.16%. Moreover, the inhibition in assay [19] came to 3.57%; in [20], 9.69%.
For `CS(=O)(=O)CCNCc1ccc(-c2ccc3ncnc(Nc4ccc(OCc5ccccc5)cc4)c3c2)o1`, the inhibition in assay [1] came to 2.55%; in assay [2] it was 2.66%; in assay [3], 4.99%; in assay [4] it was 3.88%; in assay [5] it was 5.1%; in assay [6], 0.48%. Further, the inhibition is 3.39% in assay [7]; -1.78% in assay [8]; 7.19% in [9]; 3.51% in [10]; 7.7% in assay [11]; 4.74% in [12]. Moreover, the inhibition in [13] came to 10%; in [14] it was 2.17%; in assay [15], 7.65%; in [16], 5.66%; in assay [17] it was 7.82%; in assay [18] it was 0.28%. Also, the inhibition in [19] amounted to 1.58%; in [20], 3.5%.
In the case of `COc1cc(N2CCN(C(C)C)CC2)ccc1Nc1nc(Nc2cccc3ncccc23)c2cc[nH]c2n1`, the inhibition in [1] was found to be 1.49%; in [2], 0.73%; in assay [3], 0.22%; in assay [4] it was 0.87%; in assay [5] it was 0.74%; in [6], 0.48%. Further, the inhibition in [7] is 3.98%; in assay [8], -4.59%; in assay [9], 69.5%; in assay [10], 0.64%; in assay [11] it was 4.47%; in assay [12], 0.66%. The inhibition was 4.9% in assay [13]; 0.27% in assay [14]; -0.31% in assay [15]; 1.54% in assay [16]; 0.74% in assay [17]; 2.02% in assay [18]. In addition, the values for the inhibition in [19] and in [20] were 2.89% and 1.88%, respectively.
Consider `Cc1cc(O)cc(C)c1/C=C/c1cncc(C(=O)OC(C)(C)C)c1`, for which the inhibition turned out to be 2.95% in [1]; 2.88% in [2]; 5.2% in assay [3]; 2.87% in [4]; 5.85% in assay [5]; 8.06% in [6]. Further, the inhibition in assay [7] was 36.9%; in [8] it was -0.75%; in assay [9], 4.42%; in assay [10] it was 2.02%; in assay [11], 14.9%; in assay [12] it was 3.41%. Further, the inhibition in assay [13] is 6.42%; in assay [14], 0.94%; in assay [15], -1.91%; in assay [16], 5.45%; in assay [17], 17.5%; in assay [18], 2.5%. Also, the results for the inhibition in [19] and in assay [20] were 7.97% and 7.27%, respectively.

The inhibition is the drop in the measured response relative to a control, in per cent.

Source of the values: ChEMBL document CHEMBL1961873, “Compounds: GSK PKIS; Assays: Nanosyn kinase panel” (2012).
